Results published in PubChem BioAssay AID686979 (National Center for Advancing Translational Sciences (NCATS), 2013).
About 50,000 (12%) of roughly 420,000 compounds were called active. A call without a number means that no potency is given here. About 26% were inconclusive and are not listed. Calls follow the shape of the dose curve; as a rule, active = well fitted inhibition curve with a large enough effect; inconclusive = small, poorly fitted or top-dose-only effect; inactive = flat fitted curve, though single readings scatter. The sample as a whole holds a higher share of actives than the screen did.

test: qHTS for Inhibitors of human tyrosyl-DNA phosphodiesterase 1 (TDP1): qHTS in cells in presence of CPT; conditions: chicken DT40 Tdp1-/-;hTDP1 cells + 20 nM CPT, ATP luminescence, 48 h; series mostly up to 46.2 µM; also: nearly all actives have a fitted effect of over 55% in size
Summary of the method: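 Chicken DT40 Tdp1-/- cells stably complemented with human TDP1 were seeded at 400 cells/well in medium containing 20 nM camptothecin, exposed to pin-transferred compounds, and grown at 37 °C for at least 48 hr. Viability was read as ATP luminescence.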
Potency is read from the fitted curve at half-maximal effect.

Compound | Potency
CN(C)C(CNC(=O)c1ccc(OCc2cn3ccccc3n2)cc1)c1ccco1 (centres undefined) | inactive
Cc1cccc2c1cnn2C(=O)CCC(=O)NC1CCCCC1 | inactive
Cc1ccc2cccc(NC(=O)C(C)Oc3ccc(C)c(C)c3)c2n1 (centres undefined) | 20.6 µM (active)
CC(C)Cn1cnc2c1c(=O)n(CC(O)c1ccccc1)c(=O)n2CC(C)C (centres undefined) | inactive
CCOc1ncccc1C(=O)NCCc1ccc(OC)cc1 | 18.4 µM (active)
COc1ccc(CCNc2nc(C)cc(C)n2)cc1OC | inactive
CC1CCN(C(NC(=O)c2ccco2)C(=O)c2ccccc2)CC1 (centres undefined) | inactive
CCN(CC(=O)Nc1c(F)cccc1F)C(=O)c1ccc(S(=O)(=O)N2CCCCC2)cc1 | inactive
CN(Cc1ccccc1F)C(=O)C(Cc1ccccc1)NC(=O)c1ccccc1 (centres undefined) | 29.1 µM (active)
O=C(CCc1nc(CN2CCN(S(=O)(=O)c3ccc(F)cc3)CC2)no1)N1CCCCC1 | inactive
Cc1cc(C)c(-c2c(O)c3ccccc3n(C)c2=O)c(C)c1 | inactive
Cc1ccc(Cl)cc1NC(=O)C1CCN(S(C)(=O)=O)CC1 | 6.51 µM (active)
Cc1cc(C)c2cc(CN(Cc3cccs3)Cc3nnnn3CC3CCCO3)c(=O)[nH]c2c1 (centres undefined) | 23.1 µM (active)
O=C(Cc1cccs1)NCc1cccc(C(F)(F)F)c1 | inactive
COc1ccccc1OCCNC(=O)c1cc([N+](=O)[O-])cc([N+](=O)[O-])c1 | inactive
O=C(NCc1ccco1)c1nc2ncccn2n1 | inactive
O=C1c2ccccc2NC(c2ccccc2O)N1NS(=O)(=O)c1ccccc1 (centres undefined) | inactive
CC1C(=O)N(Cc2ccccc2)c2ccccc2N1C(=O)c1ccccc1 (centres undefined) | 23.1 µM (active)
CC(C)(C)NC(=O)CN1CCC(NC(=O)C23CC4CC(CC(C4)C2)C3)CC1 | inactive
O=C(O)CC1S/C(=N\N=C/c2ccccc2O)N(c2ccc(O)cc2)C1=O (centres undefined) | inactive
O=C(NCCSc1ncc(-c2ccccc2)[nH]1)c1ccco1 | inactive
CN(C)S(=O)(=O)c1cc(NC(=O)CN2C(=O)NC3(CCCc4ccccc43)C2=O)ccc1Cl (centres undefined) | 16.4 µM (active)
Cc1nn(CC(=O)N/N=C/c2ccc(F)cc2)c(C)c1[N+](=O)[O-] | inactive
COc1ccc2c(c1)CCC/C2=N\OC(=O)c1ccccc1F | inactive
Cc1ccc(S(=O)(=O)N2CCCC2CO)cc1 (centres undefined) | inactive
CC(C)N=C1CCCC1C(=S)SSC(=S)C1CCCC1=NC(C)C (centres undefined) | 0.0366 µM (active)

Compound | Potency
COc1cc(C(=O)Nc2ccc(OCc3cc(=O)n4cc(C)sc4n3)cc2)cc(OC)c1OC | inactive
CC(=O)c1c(C)c[nH]c1C | 23.1 µM (active)
O=C(CSc1nnc(SCc2ccc(Cl)cc2)s1)N/N=C/c1ccccc1Cl | 18.4 µM (active)
CCOC(=O)C1CCN(C(c2cc3cc(C)cc(C)c3[nH]c2=O)c2nnnn2C2CCCCC2)CC1 (centres undefined) | inactive
NS(=O)(=O)c1ccc(NC(=O)COC(=O)c2c3c(nc4ccccc24)/C(=C\c2ccc4c(c2)OCO4)CCC3)cc1 | 18.4 µM (active)
OCCN1CCN(CCO)C1=S | inactive
CC(Oc1ccc(Cl)cc1)c1ccnn1S(C)(=O)=O (centres undefined) | inactive
CCCCN(CCCC)CCNC(=O)CN1C(=O)COc2ccc(S(=O)(=O)N3CCOCC3)cc21 | inactive
Cc1ccc(O)c(/C=N/NC(=O)COc2ccc3c(C)cc(=O)oc3c2)c1 | 20.6 µM (active)
O=C(NCc1ccco1)c1cccc(-c2ccc3nncn3c2)c1 | inactive
COc1cc(CN2CCC(n3nccc3NC(=O)CCCc3ccccc3)CC2)ccc1O | inactive
CCOC(=O)NN1C(=O)c2ccccc2NC1c1ccccc1O (centres undefined) | 16.4 µM (active)
COc1ccc(C(=O)NCCc2ccc(S(N)(=O)=O)cc2)cc1OC | inactive
O=C(C1CC1)N1N=C2CCCCC2C1(O)C(F)(F)F (centres undefined) | inactive
O[C@H]1CN(Cc2cccs2)[C@@H](c2ccc(Cl)cc2)C[C@@H]1n1cc(C2CC2)nn1 | inactive
O=C(NCCN1CCOCC1)c1cccc(S(=O)(=O)Nc2ccc(F)cc2)c1 | inactive
CN(Cc1ccc(F)cc1)C(=O)COc1ccc2ccccc2c1 | inactive
CCOC(=O)c1[nH]c2c(c1-c1ccccc1)C(=O)CC(c1ccc(Cl)cc1)C2 (centres undefined) | inactive
Cc1cc(C)cc(NC(=O)NC2CCCCCCC2)c1 | inactive
O=C(COC(=O)c1cccnc1Cl)NC12CC3CC(CC(C3)C1)C2 | inactive
CCc1nccn1S(=O)(=O)c1cc(Br)ccc1Br | inactive
COC(=O)c1ccc(NC(=O)C23CC4CC(C2)CC(n2cnc(Cl)n2)(C4)C3)cc1 | 20.6 µM (active)
COc1ccc(CCNC(=O)Cn2c(=O)n(-c3ccccc3)c(=O)c3c(C)c(C)sc32)cc1OC | inactive
O=c1[nH]c(-c2cccs2)nc2ccccc12 | inactive
C[C@@H]1ON(C)[C@H]2C[C@H]3c4cc(N5CCN(C)CC5)ccc4CCN3C(=O)[C@@H]12 | inactive
COC(=O)C1=C(C)N(C)C(=S)NC1c1cc(OC)ccc1OC (centres undefined) | inactive

Compound | Potency
CCC(=O)N1CCCc2ccccc21 | inactive
CCOC(=O)C=Cc1ccc(C(=O)OCC)[nH]1 | 13 µM (active)
COC(=O)c1cc(NC(=O)CC2C(=O)NCCN2C(=O)c2ccc(F)cc2)cc(C(=O)OC)c1 (centres undefined) | inactive
C=C1CCN([C@@H](Cc2ccccc2)C(=O)N2CCOCC2)S(=O)(=O)c2ccccc21 | inactive
CCOC(=O)CSc1nc2c(c(=O)n(Cc3ccccc3Cl)c(=O)n2C)n1C | inactive
COC(=O)c1cn(-c2ccccc2)nc1-c1cccnc1 | inactive
O=C(CSc1n[nH]c(-c2cccs2)n1)N1CCCCC1 | inactive
O=C(CSc1ccccc1)Nc1cccc(S(=O)(=O)N2CCOCC2)c1 | inactive
CCc1nnc(NS(=O)(=O)c2ccc(N=Cc3c(C)[nH]n(-c4ccc(C)cc4)c3=O)cc2)s1 | 11.6 µM (active)
C/C(=N\NC(=O)C1(C)CC1(Br)Br)c1ccc(C)cc1C (centres undefined) | inactive
COc1ccc(N=C2C=CC(=O)O2)cc1 | 5.17 µM (active)
COc1cc(OC)c(C(=O)NCc2ccc3c(c2)OCO3)cc1OC | inactive
CC1CCCC(NC(=O)COC(=O)c2ccccc2C(=O)N(C)C2CCCCC2)C1C (centres undefined) | 23.1 µM (active)
O=C(CSc1ncn[nH]1)Nc1ccc(Br)cc1Br | inactive
O=C(COC(=O)c1ncc(Cl)c(Cl)c1Cl)NNC(=O)c1ccccc1 | inactive
Cc1nc2ccc(NC(=O)C3CCCCC3)cc2s1 | inactive
Nc1cc(N)nc(SCc2cccc(F)c2)n1 | inactive
CCc1nc2ccc(C(=O)N3CCC(O)(Cc4ccccc4)CC3)cn2c1N(C)C(=O)Cc1ccccc1 | inactive
Cn1c(SCC(=O)N2CCCCC2)nc2c(c1=O)SCC2 | inactive
C=CC1=C(C(=O)O)N2C(=O)[C@@H](NC(=O)/C(=N\OCC(=O)O)c3csc(N)n3)[C@H]2SC1 | inactive
Cc1cccc(N2CCN(C(=O)c3cc4c(=O)[nH]c5ccccc5c4n3C)CC2)c1C | 18.4 µM (active)
COc1cccc(NC(=O)Cn2c(=O)cc(C)c3c(C)nn(-c4cccc(F)c4)c32)c1 | inactive
CCCCn1c(SCC(=O)N2CCCC2=O)nc2cc(S(N)(=O)=O)ccc21 | inactive
COc1ccc(C(=O)Nc2ncc3c(n2)-c2ccccc2CC3)cc1 | inactive
Cc1ccc(C(=O)Nc2ccc3[nH]c(=O)c(=O)[nH]c3c2)cc1 | inactive
CCN(CC)c1ccc2c(Nc3ccccc3)c(C=O)c(=O)oc2c1 | inactive

Compound | Potency
Cc1ccc2nc(COc3ccc(NC(=O)COc4ccccc4F)cc3)cc(=O)n2c1 | inactive
O=C(Cn1ccc2cc(S(=O)(=O)N3CCCC3)ccc21)NCc1ccccc1 | inactive
Cc1ccc(-c2cc(C(=O)N/N=C/C=C/c3ccco3)c3ccccc3n2)cc1C | 8.2 µM (active)
CCc1noc(C)c1C(=O)N1CCCSC1=Nc1ccccc1OC | inactive
CCCNC(=O)C1(C)CCN(C(=O)c2ccc(F)cc2Cl)C1 (centres undefined) | inactive
O=C(NCCc1ccccc1)c1ccc(OCCOc2ccccc2)cc1 | inactive
Cc1cc2ccccn2c1C(=O)c1cccc(F)c1 | inactive
Cc1ccc(O)c(-c2cc(C(=O)Nc3c(C)n(C)n(-c4ccccc4)c3=O)[nH]n2)c1 | inactive
COc1cc(-c2n[nH]c(=S)n2Cc2ccccc2)cc(OC)c1OC | inactive
Cc1ccc(N(CC(=O)NC2CCCCC2)C(=O)CCCC(=O)Nc2ccccn2)c(C)c1 | inactive
Cc1ccc(NC(=O)CN(C)C(=O)Cn2nnc(-c3ccccc3)n2)cc1 | inactive
C=CCC(C(=O)c1ccccc1)[N+](C)(C)CC=C (centres undefined) | inactive
CCCC1NC(=O)NC(C)=C1C(=O)OCC (centres undefined) | inactive
COc1ccc(C(C#N)=C2C=CC(=NO)c3ccccc32)cc1 | 1.3 µM (active)
NC(=O)N1CCCC1C(=O)Nc1ccc(Cl)c(Cl)c1 (centres undefined) | inactive
CCSc1sc(CC)cc1C=O | inactive
O=C(c1ccc(F)cc1)N1CCCC(C(=O)N2CCCCC2)C1 (centres undefined) | inactive
O=C(CCNC(=O)c1ccc(Br)cc1)NCC(c1ccco1)N1CCCCC1 (centres undefined) | inactive
Cc1ccccc1-n1cc(CNC(=O)C2CCC(=O)N(C3CC3)C2)cn1 (centres undefined) | inactive
Cc1ccc(S(=O)(=O)c2nnn3c2nc(N2CCN(c4ccccc4F)CC2)c2cc(Cl)ccc23)cc1C | inactive
O=C(O)Cc1ccc(NCc2ccccc2Cl)cc1 | inactive
O=C(NCCc1ccccc1)Oc1ccc(Cl)cc1 | inactive
NC(=O)c1ncc(C(F)(F)F)cc1Oc1ccc(F)cc1 | inactive
CCOc1ccc(S(=O)(=O)NCCCn2ccnc2)cc1NC(C)=O | inactive
CCc1ccnc(NC(=O)Nc2ccc(OCc3ccccc3)cc2)c1 | inactive
CCOc1ccccc1Nc1ccc2nonc2c1[N+](=O)[O-] | inactive
